A short description of assay [1]: ATG_CRE_CIS: Attagene CIS-FACTORIAL HepG2 Assay for human cAMP Responsive Element (CRE) binding protein 3 (AID 2282926). As to conditions: HepG2 CRE cis-reporter, Attagene multiplexed mRNA; actives raise or lower the signal. In outline: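 We dosed HepG2 cells bearing multiple cis-promoter reporter units for 24 h and measured reporter mRNA by RT-PCR with capillary electrophoresis detection. Bidirectional concentration-response fitting used DMSO as negative control.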

Assay [2] concerns the target CCAAT/enhancer-binding protein beta (Homo sapiens) (UniProt P17676). As to the kind of experiment: ATG_C_EBP_CIS: Attagene CIS-FACTORIAL HepG2 Assay for human CCAAT/Enhancer Binding Protein (C/EBP) beta (AID 2282927). As to conditions: HepG2 Attagene cis-factorial transcription factor reporter; actives raise or lower the signal. In outline:
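Chemical-treated HepG2 cells (24 h) bearing cis-regulated reporter constructs were processed for total RNA, then reverse transcription, PCR amplification, fluorescent primer extension and fragment analysis; gain- and loss-of-signal were fitted against DMSO.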

Assay [3] is described as follows: ATG_CMV_CIS: Attagene CIS-FACTORIAL HepG2 Assay for human CMV (Internal Marker) (AID 2282928).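 Also: endpoint acts as a background internal control marker rather than a target.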 Conditions: HepG2 CMV promoter reporter, transcription factor profiling; actives raise or lower the signal. In outline:
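HepG2 cells transiently transfected with multiple cis-regulated reporter units; 24 h compound exposure. Reporter mRNA quantified by RT-PCR, 6-FAM primer-extension labeling, HpaI digestion and capillary electrophoresis; bidirectional fitting against DMSO baseline.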

The nature of assay [4]: ATG_DR4_LXR_CIS: Attagene CIS-FACTORIAL HepG2 Assay for human Liver X Receptor (LXR), DR4 submotif (AID 2282929). Conditions: HepG2 Attagene DR4 cis-reporter, mRNA transcription; actives raise or lower the signal. In outline:
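Total RNA from 24 h-treated, MRTU-transfected HepG2 cells underwent reverse transcription, PCR, fluorescent primer extension and restriction digestion before capillary electrophoresis. Both increases and decreases in reporter signal were fitted against DMSO.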

Assay [5] concerns the target Aryl hydrocarbon receptor (Homo sapiens) (UniProt P35869). As to the kind of experiment: ATG_Ahr_CIS: Attagene CIS-FACTORIAL HepG2 Assay for human Aryl Hydrocarbon Receptor (Ahr) (AID 2282930). Conditions: HepG2 AhR cis-factorial reporter transcription; actives raise or lower the signal. In outline:
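Following 24 h of chemical dosing, transfected HepG2 liver cells with cis-driven reporter units were lysed for RNA; reporter mRNA was quantified via RT-PCR and capillary electrophoresis, and responses fitted bidirectionally from DMSO.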

Assay [6] is described as follows: ATG_AP_2_CIS: Attagene CIS-FACTORIAL HepG2 Assay for human Activator Protein 2 (AP-2) (AID 2282932). As to conditions: HepG2 AP-2 cis-reporter, Attagene transcription factor profiling; actives raise or lower the signal. In outline:
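Bidirectional curve fitting against DMSO was applied to reporter mRNA signals from HepG2 cells 24 h after dosing. Cis-promoter reporter units, transiently transfected, were read by RT-PCR plus capillary electrophoresis.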

A short description of assay [7]: ATG_BRE_CIS: Attagene CIS-FACTORIAL HepG2 Assay for human Bone Morphogenetic Protein (BMP) Response Element (BRE) (AID 2282933). Conditions: HepG2 BMP response element reporter, Attagene transcription factor profiling; actives raise or lower the signal. In outline:
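Multiplexed cis-reporter assay, HepG2, 24 h exposure. mRNA from reporter units quantified via RT-PCR/CE; DMSO baseline; bidirectional curve fit.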

Assay [8] deals with Retinoic acid receptor alpha (Homo sapiens) (UniProt P10276). As to the kind of experiment: ATG_DR5_RAR_CIS: Attagene CIS-FACTORIAL HepG2 Assay for human Retinoic Acid Receptor Alpha (RARE), DR5 submotif (AID 2282934).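 As to AC50: reporter responds to endogenous RAR alpha beta and gamma in HepG2 not RARA alone.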 Conditions: HepG2 Attagene cis-factorial RARE DR5 reporter, mRNA; actives raise or lower the signal. In outline:
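Transfected HepG2 reporter cells are exposed to chemicals for 24 h. Then RNA is extracted and the DR5 element reporter transcript is measured by RT-PCR and capillary electrophoresis, with bidirectional curve fitting relative to DMSO.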

In assay [9] the target is Transcription factor E2F1 (Homo sapiens) (UniProt Q01094). As to the kind of experiment: ATG_E2F_CIS: Attagene CIS-FACTORIAL HepG2 Assay for human E2F Transcription Factor 1 (AID 2282935). As to conditions: HepG2 Attagene cis-reporter, E2F reporter RNA transcripts; actives raise or lower the signal. In outline: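 Multiplexed cis-reporter assay: HepG2, transient transfection, 24 h dosing, mRNA quantitation by labeled RT-PCR and CE.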

The nature of assay [10]: ATG_E_Box_CIS: Attagene CIS-FACTORIAL HepG2 Assay for human Enhancer Box (E-box) (AID 2282936). Conditions: HepG2 E-box cis-reporter transcription, actives raise or lower the signal. In outline:
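Multiplexed CIS reporter system in transiently transfected HepG2 cells measures native transcription factor activity. Reporter RNA after 24 h exposure is profiled by RT-PCR-capillary electrophoresis.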

Assay [11] can be described thus: ATG_M_61_CIS: Attagene CIS-FACTORIAL HepG2 Assay for M61 Transcription Factor (Internal Marker) (AID 2282937). Conditions: HepG2 Attagene CIS-FACTORIAL M61 internal marker reporter; actives raise or lower the signal. In outline:
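Transfect HepG2 with MRTUs; dose 24 h; isolate RNA; reverse-transcribe with DNase I treatment; PCR-amplify, FAM-label and cut with HpaI for 2 h at 37 C; resolve by CE. Bidirectional fitting against DMSO.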

The nature of assay [12]: ATG_EGR_CIS: Attagene CIS-FACTORIAL HepG2 Assay for human Early Growth Response 1 (EGR1) (AID 2282938). Conditions: HepG2 Attagene CIS-FACTORIAL EGR reporter mRNA; actives raise or lower the signal. In outline: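 After a 24 h treatment of transiently transfected HepG2 cells, total RNA was reverse-transcribed and reporter sequences PCR-amplified, labelled and run on capillary electrophoresis. Reporters sit under cis-regulatory promoters sensing endogenous factors.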

Assay [13] can be described thus: ATG_AP_1_CIS: Attagene CIS-FACTORIAL HepG2 Assay for human Activator Protein 1 (AP-1) (AID 2282931). As to conditions: HepG2 Attagene cis-factorial AP-1 reporter mRNA; actives raise or lower the signal. In outline: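 HepG2, transient cis-reporter transfection; 24 h; readout RT-PCR/CE fluorescence; DMSO baseline, gain and loss fitted.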

SMILES strings stand for the structures. The source made the active and inactive calls. The calls were made as follows: active = hit-call score of the fitted dose curve at least 0.9, where 1 is the maximum; inactive = score below 0.9.

Aryl hydrocarbon receptor (Homo sapiens), sequence (P35869 whole entry, looked up): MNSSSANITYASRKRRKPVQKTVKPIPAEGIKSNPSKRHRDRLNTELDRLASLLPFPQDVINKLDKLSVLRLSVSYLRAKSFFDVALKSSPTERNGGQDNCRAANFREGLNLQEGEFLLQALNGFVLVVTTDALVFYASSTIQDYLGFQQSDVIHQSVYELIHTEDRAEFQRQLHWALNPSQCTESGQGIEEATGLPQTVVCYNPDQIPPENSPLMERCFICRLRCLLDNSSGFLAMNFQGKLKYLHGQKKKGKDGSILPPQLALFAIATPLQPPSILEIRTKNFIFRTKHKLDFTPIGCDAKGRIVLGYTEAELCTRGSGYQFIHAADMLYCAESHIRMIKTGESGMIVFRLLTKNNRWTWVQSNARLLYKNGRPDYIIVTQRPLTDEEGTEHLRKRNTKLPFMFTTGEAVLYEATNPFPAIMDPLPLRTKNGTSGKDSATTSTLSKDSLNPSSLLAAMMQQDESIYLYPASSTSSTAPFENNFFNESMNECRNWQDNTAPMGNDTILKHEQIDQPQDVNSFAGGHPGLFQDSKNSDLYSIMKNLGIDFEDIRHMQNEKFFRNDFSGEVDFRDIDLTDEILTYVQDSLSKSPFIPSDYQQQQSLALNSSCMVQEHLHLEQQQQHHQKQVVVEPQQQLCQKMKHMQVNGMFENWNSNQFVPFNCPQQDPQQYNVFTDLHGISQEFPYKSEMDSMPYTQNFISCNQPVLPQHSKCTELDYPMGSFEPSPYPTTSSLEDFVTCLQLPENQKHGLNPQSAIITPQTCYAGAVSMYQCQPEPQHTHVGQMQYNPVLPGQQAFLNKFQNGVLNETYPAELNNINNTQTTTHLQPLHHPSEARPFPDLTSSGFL
Retinoic acid receptor alpha (Homo sapiens), sequence (P10276 whole entry, looked up): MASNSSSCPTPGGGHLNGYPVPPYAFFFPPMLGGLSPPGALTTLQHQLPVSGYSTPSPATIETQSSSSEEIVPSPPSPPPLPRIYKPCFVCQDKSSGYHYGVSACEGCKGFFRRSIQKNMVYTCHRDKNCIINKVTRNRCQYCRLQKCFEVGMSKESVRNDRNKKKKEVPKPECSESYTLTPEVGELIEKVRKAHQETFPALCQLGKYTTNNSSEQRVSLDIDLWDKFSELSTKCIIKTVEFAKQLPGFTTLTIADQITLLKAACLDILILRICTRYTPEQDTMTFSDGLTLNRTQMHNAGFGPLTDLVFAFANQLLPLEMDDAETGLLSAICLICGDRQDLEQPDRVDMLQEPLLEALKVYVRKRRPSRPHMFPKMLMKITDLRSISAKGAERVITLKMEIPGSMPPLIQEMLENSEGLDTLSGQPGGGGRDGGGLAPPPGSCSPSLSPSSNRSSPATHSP
Transcription factor E2F1 (Homo sapiens), sequence (Q01094 whole entry, looked up): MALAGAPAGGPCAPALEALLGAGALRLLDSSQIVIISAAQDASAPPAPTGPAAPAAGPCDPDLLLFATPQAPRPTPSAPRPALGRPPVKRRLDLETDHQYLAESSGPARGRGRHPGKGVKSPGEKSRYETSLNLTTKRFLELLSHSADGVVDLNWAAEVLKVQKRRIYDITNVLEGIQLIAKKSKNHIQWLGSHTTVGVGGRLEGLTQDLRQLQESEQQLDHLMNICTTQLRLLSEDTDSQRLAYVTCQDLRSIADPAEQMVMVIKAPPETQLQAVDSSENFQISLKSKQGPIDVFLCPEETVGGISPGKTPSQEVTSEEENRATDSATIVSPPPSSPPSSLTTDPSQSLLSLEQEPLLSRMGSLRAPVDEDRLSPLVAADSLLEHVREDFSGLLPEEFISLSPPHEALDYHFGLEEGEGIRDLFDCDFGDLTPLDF
CCAAT/enhancer-binding protein beta (Homo sapiens), sequence (P17676 whole entry, looked up, the tested form may be a part): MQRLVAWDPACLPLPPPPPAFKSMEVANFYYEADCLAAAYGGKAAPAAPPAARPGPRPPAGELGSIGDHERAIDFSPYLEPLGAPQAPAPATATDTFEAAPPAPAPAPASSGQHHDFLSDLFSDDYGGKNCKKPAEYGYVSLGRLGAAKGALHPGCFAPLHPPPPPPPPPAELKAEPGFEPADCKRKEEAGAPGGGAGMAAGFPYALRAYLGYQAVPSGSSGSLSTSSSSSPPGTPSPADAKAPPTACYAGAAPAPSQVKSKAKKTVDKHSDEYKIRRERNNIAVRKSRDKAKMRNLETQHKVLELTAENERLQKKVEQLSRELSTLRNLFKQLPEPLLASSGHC

As for `CCCCOC(C)=O`, the outcome in assay [1], in assay [2], in [3], in [4], in [5] and in assay [6] was inactive. Besides, the result in assay [7], in assay [8], in assay [9], in assay [10], in assay [11] and in assay [12] was inactive.
One may read the AC50 as the concentration at which the activity in the assay is half-maximal. Regarding `C[CH2][Hg][S]c1ccccc1C(=O)O`, the AC50 was 2.94 µM (active) in assay [1]; 2.23 µM (active) in assay [2]; 5.13 µM (active) in assay [4]; 4.81 µM (active) in assay [6]; 1.11 µM (active) in assay [8]; 6.19 µM (active) in [10]. The AC50 in assay [12] was 3.71 µM (active). Further, the result in [3], in [5], in assay [7], in [9] and in assay [11] was inactive.
As for `ClCCN1CCOCC1`, the result in assay [1], in [2], in [3], in [4], in assay [5] and in assay [6] was inactive. The molecule was called inactive in [7], in assay [8], in [9], in assay [10], in assay [11] and in assay [12].
As to `C=CCOC(F)(C(F)(F)F)C(F)(F)F`, the result in assay [1], in [2], in assay [3], in assay [4], in [5] and in assay [6] was inactive. In addition, the molecule was called inactive in assay [7], in assay [9], in [10], in [11] and in [12].
Take `C=C(C)C(=O)OCCCCOC(=O)C(=C)C`: the molecule was called inactive in assay [1], in assay [2], in assay [3], in assay [4], in assay [5] and in assay [6]. The result in assay [7], in [8], in [9], in [10], in assay [11] and in assay [12] was inactive.
Regarding `C=CCN=C=S`, the molecule was classed as inactive in [1], in assay [2], in assay [3], in assay [4], in assay [5] and in assay [6]. Moreover, the molecule was classed as inactive in assay [7], in [8], in [9], in assay [11] and in [12].
On to `CN(N=O)C(N)=O`, for which the molecule was called inactive in assay [1], in assay [2], in assay [3], in [4], in assay [5] and in assay [13]. For the same molecule, the molecule was called inactive in assay [6], in assay [7], in assay [9], in [10], in assay [11] and in assay [12].
As for `O=C(Cl)OCCOCCOC(=O)Cl`, the result in assay [1], in assay [2], in [3], in [4], in assay [5] and in assay [6] was inactive. Besides, the molecule was called inactive in [7], in [8], in [9], in assay [10], in assay [11] and in assay [12].
Consider `CNC(=O)N(C)c1nc2ccccc2s1`, for which the molecule was called inactive in [1], in [2], in [3], in assay [4], in assay [6] and in assay [7]. Moreover, the molecule was called inactive in assay [8], in assay [9], in [11] and in assay [12]. Besides, the AC50 in assay [5] was 1.08 µM (active).
As to `O=C(CCl)NCO`, the molecule was called inactive in assay [1], in [2], in [3], in [4], in assay [5] and in assay [6]. Also, the molecule was classed as inactive in [7], in assay [8], in [9], in assay [11] and in [12].
As to `Cc1cc(C(F)(C(F)(F)F)C(F)(F)F)ccc1NC(=O)c1cccc(I)c1C(=O)NC(C)(C)CS(C)(=O)=O`, the molecule was called inactive in [1], in [2], in assay [3], in assay [4], in [5] and in assay [13]. The molecule was classed as inactive in [6], in assay [7], in assay [9], in [11] and in assay [12].
Turning to `CC(F)(F)CC(F)(F)F`, the molecule was classed as inactive in assay [1], in assay [2], in assay [3], in assay [4], in assay [5] and in assay [6]. For the same molecule, the result in [7], in assay [8], in [9], in assay [10], in assay [11] and in assay [12] was inactive.
For the molecule `C=CC(F)(C(F)(F)F)C(F)(F)C(F)(F)F` (stereo unspecified), the outcome in assay [1], in assay [2], in assay [3], in [4], in [5] and in [6] was inactive. Also, the molecule was classed as inactive in assay [7], in assay [9], in assay [10], in [11] and in assay [12].
`C=CCc1ccccc1O`: the call in assay [1], in assay [2], in [3], in [4], in [5] and in assay [6] was inactive. The call in assay [7], in assay [8], in assay [9], in assay [10], in assay [11] and in assay [12] was inactive.
Turning to `c1ccc(-c2cccc(-c3ccccc3)c2)cc1`, the outcome in assay [1], in assay [2], in assay [3], in [13], in [6] and in [7] was inactive. Moreover, the call in [9], in assay [11] and in [12] was inactive. Further, the results for the AC50 in assay [4] and in assay [5] were 27.4 µM (active) and 21.9 µM (active), respectively.
For the molecule `CC(C)(c1ccc(O)c(-c2ccccc2)c1)c1ccc(O)c(-c2ccccc2)c1`, the molecule was called inactive in [1], in [2], in assay [3], in assay [5], in [13] and in assay [6]. Moreover, the outcome in [7], in assay [9], in assay [10] and in assay [11] was inactive. Moreover, the AC50 in assay [4] is 4.85 µM (active); in [12] it was 5.2 µM (active).
For `Nc1nc(N)nc(Cl)n1`, the result in assay [1], in assay [2], in [3], in [4], in assay [5] and in assay [6] was inactive. Further, the molecule was classed as inactive in assay [7], in [8], in assay [9], in assay [11] and in assay [12].
On to `CN(C)[C@@H]1C(=O)C(C(N)=O)=C(O)[C@@]2(O)C(=O)C3=C(O)c4c(O)ccc(Cl)c4[C@@](C)(O)[C@H]3C[C@@H]12`, for which the call in assay [1], in [2], in [4], in assay [5], in assay [6] and in assay [8] was inactive. In addition, the molecule was classed as inactive in assay [9], in assay [10], in assay [11] and in assay [12]. Moreover, the AC50 is 25.9 µM (active) in [3] and 30.3 µM (active) in assay [7].
For the molecule `CC(C)CC(C)(c1ccc(O)cc1)c1ccc(O)cc1`, the molecule was called inactive in assay [1], in assay [2], in [3], in [5], in [6] and in [7]. The outcome in [8] and in assay [11] was inactive. Besides, the AC50 was 11.1 µM (active) in assay [4] and 17.5 µM (active) in assay [12].
Take `CCOP(=S)(OCC)SCSc1cc(Cl)ccc1Cl`: the call in assay [1], in assay [2], in [3], in [4], in [5] and in [6] was inactive. Moreover, the molecule was called inactive in assay [7], in assay [9], in [10], in assay [11] and in assay [12].
For the molecule `C#C[C@]1(O)CC[C@H]2[C@@H]3CCC4=CC(=O)CC[C@]4(C)[C@H]3CC[C@@]21C`, the molecule was classed as inactive in assay [1], in [2], in assay [3], in assay [4], in assay [5] and in assay [6]. Moreover, the call in [7], in assay [8], in assay [9], in assay [10], in assay [11] and in assay [12] was inactive.

(Values after PubChem BioAssay (EPA / NIEHS).)
